# Assay results reported in ChEMBL document CHEMBL4513216, “Probing the Open Global Health Chemical Diversity Library for Multistage-Active Starting Points for Next-Generation Antimalarials” (ACS Infect Dis, 2020).
# Out of some 69,000 compounds screened, about 8,600 (12%) showed an effect of 50% or more. The full list was thinned out, with strong results kept by preference.
# System: Plasmodium berghei
# Test: Screen against P. berghei liver stage (PbLuc), transformed with Luciferase, at 10uM
# Format: functional, HepG2
# Settings: tested at 10 uM
row,Structure (SMILES),INHIBITION [%]
1,CN(Cc1cnccn1)c1cncc(Br)c1,45.9
2,COc1ccc(F)cc1CSCC(=O)N(CCC#N)CCC#N,-28.8
3,Cn1cc(S(=O)(=O)N2CCCC2Cn2ccnc2)cc1C(N)=O (stereo not given),39.9
4,O=C([C@H]1CN(Cc2cccnc2)C[C@H]2OCC[C@@H]12)N1CCCO1,26.5
5,Cc1ncsc1CCN(C)C1CCN(c2ncnc3[nH]cnc23)CC1,50.8
6,Cn1cncc1CN1CCOC(Cc2ccccc2)C1 (stereo not given),-54.1
7,CCc1noc(CS(=O)(=O)C(C)c2nc(C3CC3)no2)n1 (stereo not given),51.5
8,COCC(=O)N1CC[C@H]2C[C@H](c3nnc(C4CC4)o3)O[C@@H]2C1,-6.3
9,CC(=O)Nc1cccc(OCCNC(=O)N(C)Cc2ccco2)c1,-52.9
10,O=C(c1ccoc1)N1CC[C@@H]2[C@H]1CCC(=O)N2c1ccccc1,43.2
11,CS(=O)(=O)N1C[C@@H]2CCN(C(=O)c3cscn3)[C@@H]2C1,31.5
12,CCC(C)(C)C(=O)N1CCN(C2=NCC(C)S2)CC1 (stereo not given),-87.7
13,Cc1nc(CN2CCC3(CCN(Cc4cnn(C)c4)C3)C2=O)cs1 (stereo not given),25.3
14,Cc1nc2ccccc2c(=O)n1CCC(=O)N1CCCCCC1,1.05
15,CC(=O)NCCNC(=O)CN1CCCCC1Cn1cncn1 (stereo not given),-15.5
16,Cc1ccc(C)c(OCC(O)CN(C)CC(=O)Nc2cc(C)on2)c1 (stereo not given),84.3
17,Cc1cc(CN(C)Cc2csc(-c3ccc(C(C)C)cc3)n2)no1,83.4
18,Cc1ccc(CNC2CCc3nc(C(C)C)nn3C2)o1 (stereo not given),-17.7
19,O=C(NCCc1ccccn1)C1CC(=O)N(CC(F)(F)F)C1 (stereo not given),2.3
20,CC(C)[C@@H]1CN(C(=O)C2(c3ccccc3)CCN(C)CC2)C[C@H]1C(=O)O,64
21,Cc1nc(C)c(C(=O)N2C[C@@H](C(=O)O)[C@H](C3CC3)C2)s1,76.9
22,O=C(N[C@@H]1CN(c2ncccn2)C[C@@H]2CCCO[C@@H]21)c1cnccn1,20.2
23,Cc1cc(C)n(CC(C)NCc2cnc3c(C)cccn23)n1 (stereo not given),60.4
24,CCN(CC)C1CCN(C(=O)NCc2cccc(-n3cccn3)c2)C1 (stereo not given),27
25,COCCC(=O)N1CCN(CC2CC2)c2nc(C)ccc2C1,-7.24
26,CC(=O)N1C[C@@H](c2ccsc2)[C@@H]2CN(Cc3ccccc3)CC[C@@H]21,16.9
27,Cc1cc2nc(C(C)C)cc(N(C)CC3CCCN3C)n2n1 (stereo not given),33

row,Structure (SMILES),INHIBITION [%]
1,c1ccc(CCCN2CCN(CCn3cncn3)CC2)cc1,15.1
2,CC(C)C(=O)N1CCN(C(=O)N(C)C)CC2(CC(=O)N(C)C2)C1 (stereo not given),39.8
3,CC(c1ccon1)N(C)C(=O)C1CCN(C(=O)C2CC2)CC1 (stereo not given),34
4,O=C1CC(c2ccc(F)c(F)c2)c2snc(C(=O)O)c2N1 (stereo not given),27.6
5,COCc1cc(N2CCOC(c3ccc(Cl)c(Cl)c3)C2)ncn1 (stereo not given),63.1
6,Cc1nccn1Cc1nnc(C2CCCN(c3cnccn3)C2)n1C (stereo not given),11.5
7,Cc1cnc(CNC(=O)NCc2cccnc2N(C)C)s1,45.8
8,Cc1cc2[nH]c(=O)c(=O)[nH]c2cc1S(=O)(=O)NC1CCC(C)CC1 (stereo not given),23
9,Cc1nc(C)c(C)c(NCCSc2ccccn2)n1,60.2
10,COc1ccccc1OCCNC(=O)N1CCC(n2cncn2)CC1,3.15
11,CN(Cc1ccccn1)C1CCC[C@@H]2CN(CC3CC3)C[C@H]12 (stereo not given in full),22.2
12,O=C1CC2(CCCCN2C(=O)c2ccco2)CN1c1cccnc1 (stereo not given),76.5
13,CN(C)CC1CN(C(=O)Cc2ccccc2)Cc2nccn2C1 (stereo not given),31.6
14,O=C(NCCn1ccc(-c2ccccn2)n1)C1CCC1,14.3
15,O=C([C@H]1CCCO1)N1CCC2(CC1)CNCc1ccccc12,17.2
16,Cn1ncc(N2CCOC(CCNC(=O)CO)C2)cc1=O (stereo not given),25.8
17,O=C(NCCCn1cncn1)N1CCCCCC1,20.45
18,CCc1ccc(O)c(C(=O)NC2CCN(Cc3ccncc3)CC2)c1,48.9
19,CSc1ncc(C(=O)N2C[C@@H]3CC[C@H]2CN(Cc2ccccc2)C3)cn1,-9.76
20,COCC(=O)N1CCCCC1c1nc(C)c2c(n1)N(CC1CC1)C(=O)C2 (stereo not given),23
21,CS(=O)(=O)NC1CCCN(C(=O)Nc2cccnc2)C1 (stereo not given),37.3
22,Cn1cnnc1SCCCNC(=O)Nc1ncccn1,4.66
23,CC(=O)NC1CCN(c2nc(N)nc3c2CCCC3)C1 (stereo not given),46.6
24,CC(C)Nc1nc(O)cc(C2CC(=O)N(C3CCCCC3)C2)n1 (stereo not given),-23.245
25,Cc1cnn(CC2CCCN2C(=O)CCCc2nc(C)no2)c1 (stereo not given),-45.8
26,Cn1cc(-c2cnc(N3CCCC3)nc2)cc1C(=O)N1CCOCC1,-18.4
27,c1cnc2c(c1)cc([C@@H]1CCCO1)n2CCN1CCCCC1,38.8

row,Structure (SMILES),INHIBITION [%]
1,O=C(NC1CCCC1)[C@H]1C[C@H]2OCC[C@H]2N(Cc2ccoc2)C1,-1.55
2,Cc1nc(Cc2ccccc2)nc2sc(C(=O)O)c(C)c12,53.1
3,CCCc1nnsc1C(=O)N1CCN(CC(O)C2CC2)CC1 (stereo not given),37.4
4,CCN(CC)C(CNC(=O)c1ccnc(N(C)C)c1)c1ccsc1 (stereo not given),13.3
5,C[C@@H]1CN(CCOc2ccc(F)cc2)CC[C@@]1(O)C1CCOCC1,28.8
6,CC1(C)CC(n2cc3nc(N4CCCC4)[nH]cc-3c2=O)CC(C)(C)N1,64.8
7,c1ccc2oc(CN3CCOC(Cn4cccn4)C3)nc2c1 (stereo not given),-51.5
8,CNc1nc2c(s1)C(=O)CN(C(=O)[C@@H](N)Cc1cccc(OC)c1)C2,45.6
9,Cc1ccc(S(N)(=O)=O)cc1C(=O)NC1CCCN(C)C1 (stereo not given),3.46
10,CCOc1ccc(NC(=O)Nc2cnc(N3CCOCC3)nc2)cc1,-8.66
11,Cc1ccc(C(C)N(C)Cc2nc3c(cnn3C)c(=O)[nH]2)c(C)c1 (stereo not given),8.315
12,CN(C)C(=O)c1cn[nH]c1C1CCCN1Cc1cncn1C (stereo not given),-11.3
13,CN1CCC(NC(=O)c2cc(F)cc(Cl)c2O)C1=O (stereo not given),26.5
14,CCC(C)(C)NC(=O)c1ncn2c1CN(C)S(=O)(=O)c1ccccc1-2,47.4
15,CC(C)NC(=O)CNC(=O)c1csc(Cc2ccccc2F)n1,-20.6
16,O=C(c1ccco1)N1CCC2(CCCN(c3ncc(F)cn3)C2)C1 (stereo not given),43
17,CCn1cnnc1C1CCN(C(=O)c2cnc(C)s2)CC1,27.6
18,c1ccc(COC2CCN(c3cncc(-n4cccn4)n3)CC2)cc1,53.5
19,COc1cc(CN2CCN(c3cccc(OC)c3)C(=O)C2)cc(OC)c1,58.5
20,COCC(=O)N1CCC(c2cccc(Cc3ccc(F)cc3)n2)CC1,54
21,CN(Cc1noc(-c2ccccc2)n1)C(=O)CSc1nnc(N)s1,18.9
22,Cc1cnc(N2C[C@@H]3C[C@H](C(=O)N(C)C)[C@H](C2)O3)nc1,17.3
23,NC(=O)Cn1ccnc1C1CCCN(Cc2ccccc2OC(F)F)C1 (stereo not given),46.4
24,CC(C)C(C)NC(=O)c1ncn2c1CN(C)S(=O)(=O)c1ccccc1-2 (stereo not given),8.03
25,Cc1ccc(CN2C[C@@H]3CN(C(=O)c4cccn4C)C[C@@H]3C2)cc1,8.74
26,CC(C)CC(=O)Nc1cccc(CNCc2cccs2)c1,52.1
27,CCN1CC(COc2ccccc2)Oc2ncccc2S1(=O)=O (stereo not given),13.9

row,Structure (SMILES),INHIBITION [%]
1,CC(C)N1CCO[C@H]2CN(C(=O)c3ccsc3)C[C@H]21,-5.05
2,COc1cccc(S(=O)(=O)CCN2CCCC2c2ccc[nH]2)c1 (stereo not given),32.3
3,CCCc1nnc(NC(C)c2ccc3c(c2)OCCO3)o1 (stereo not given),53.9
4,COC(=O)c1sc2cccc(F)c2c1CNC(=O)C1CC1,34.6
5,Cc1cn(Cc2ccc(F)cc2)nc1N,-46.4
6,Cn1cc(N2CCC3(CCN(C(=O)[C@H]4CCCO4)C3)C2=O)cn1 (stereo not given in full),12.7
7,C=Cn1ncc(CN2C[C@@H]3C[C@@H](O)CN3C[C@H]2Cc2ccccc2)c1C,13
8,COCCn1cc2c(n1)C(CNCc1ccco1)OCC2 (stereo not given),-11.5
9,CC(O)c1cn(Cc2ccc(Cl)cc2Cl)nn1 (stereo not given),7.92
10,CC1CCN(c2nc3cn(-c4ccc(F)cc4)c(=O)c-3c[nH]2)CC1,24.2
11,NC(=O)N1CC[C@H](O)[C@@H]1Cc1ccccc1,46.9
12,COc1ncccc1CN1C[C@H]2C[C@@H](C(=O)NCC3CC3)N(C)[C@H]2C1,29.7
13,Cc1noc(C2CCCN(C(=O)c3ccc(Br)o3)C2)n1 (stereo not given),60.5
14,O=C(c1ccncc1)N1C[C@H]2CC[C@@H](C1)N(C(=O)N1CCOCC1)C2,-20.6
15,O=C(O)c1nnn(-c2cccc(C(F)(F)F)c2)c1C1CC1,12.9
16,COCC1CC2(CCN(C(=O)c3cnc4ccccc4c3)CC2)CO1 (stereo not given),42.1
17,COCCN1CCCC2(CCN(Cc3nnc(C4CC4)o3)C2)C1=O (stereo not given),51.2
18,CC(=O)NS(=O)(=O)c1ccc2c(c1)N(C)CCC2,-56.6
19,COc1ccc(-c2nccn2CCN2CCCCC2)c(OC)c1OC,55
20,Cc1nc(C)c(CC(=O)NCc2ccccc2F)s1,31.3
21,Cc1cnn(CC2CCN(CC(O)c3ccccc3F)CC2)c1 (stereo not given),-30.8
22,c1coc(CN2CCCn3c(nnc3Cn3cccc3)C2)c1,45.4
23,CC(C)=CCCC1(C)CCC(=O)N(CCc2csc(N)n2)C1 (stereo not given),39.3
24,COc1ccc(C2CCCN2C(=O)NCCCn2cccn2)cc1 (stereo not given),56
